Test results taken from PubChem BioAssay AID687016 (The Scripps Research Institute Molecular Screening Center, 2013).
The whole screen tested about 370,000 compounds, of which about 2,800 (0.76%) were called active. Rule as the data show it: active = inhibition above about 21%; inactive = the rest. What follows is part of a selection rich in actives, with near analogues and random picks from the rest.

biological target: E3 ubiquitin-protein ligase UHRF1 (Homo sapiens) (UniProt Q96T88); test: blockers of UHRF1 binding to methyl-oligo – biochemical, TR-FRET, human UHRF1, single concentration, counter-screen for MBD2 inhibitor project, primary screen (AID 687016); settings: UHRF1 binding to methylated oligo, at 4.4 µM, hits give high values;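 also: UHRF1 SRA domain binding a hemimethylated CpG hairpin DNA probe; 0% = median of test compound wells and 100% = reference inhibitor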
Sequence (Q96T88 whole entry, looked up, the tested form may be a part): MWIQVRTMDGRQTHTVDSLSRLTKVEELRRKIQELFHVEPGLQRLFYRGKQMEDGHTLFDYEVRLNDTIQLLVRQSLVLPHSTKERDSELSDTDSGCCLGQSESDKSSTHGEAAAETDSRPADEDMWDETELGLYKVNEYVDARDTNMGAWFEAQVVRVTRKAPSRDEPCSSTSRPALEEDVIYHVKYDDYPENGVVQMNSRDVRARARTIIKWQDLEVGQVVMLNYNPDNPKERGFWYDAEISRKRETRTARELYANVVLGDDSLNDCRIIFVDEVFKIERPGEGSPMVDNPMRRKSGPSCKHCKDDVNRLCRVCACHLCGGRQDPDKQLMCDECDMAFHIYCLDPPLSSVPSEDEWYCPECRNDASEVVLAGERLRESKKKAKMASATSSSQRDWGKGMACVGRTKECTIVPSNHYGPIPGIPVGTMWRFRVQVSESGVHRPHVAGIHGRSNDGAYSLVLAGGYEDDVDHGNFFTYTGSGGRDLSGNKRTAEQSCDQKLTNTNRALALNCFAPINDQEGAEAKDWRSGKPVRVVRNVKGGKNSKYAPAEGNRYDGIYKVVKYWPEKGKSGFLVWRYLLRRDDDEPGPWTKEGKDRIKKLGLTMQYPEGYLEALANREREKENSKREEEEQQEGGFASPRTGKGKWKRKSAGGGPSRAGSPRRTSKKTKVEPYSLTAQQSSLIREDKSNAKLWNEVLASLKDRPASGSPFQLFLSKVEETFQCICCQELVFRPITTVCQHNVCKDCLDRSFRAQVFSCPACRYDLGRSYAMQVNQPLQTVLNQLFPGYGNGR

SMILES | inhibition
COc1cccc(N(C)C(=O)[C@@H](C)[C@@H](O)c2ccc3ccccc3c2)c1 | -1.4% (inactive)
CC(C)Oc1ccc(C2NC(=O)NC2=O)cc1 (stereo not given) | 25% (active)
S=C(NC1CCCCC1)NN1CCOCC1 | 32.8% (active)
Cc1ccc(C(=O)N(Cc2ccccn2)CC2CCCO2)cc1 (stereo not given) | 0.72% (inactive)
Nc1ncnc2c1ncn2[C@@H]1O[C@H](C(=O)NCC(F)(F)F)[C@@H](O)[C@H]1O | -0.85% (inactive)
CN1[C@H](Cc2ccccc2)COc2cccc(N3CCSCC3)c2S1(=O)=O | 6.46% (inactive)
Cc1cc([N+](=O)[O-])nn1CC(=O)Nc1ccc(Cc2ccncc2)cc1 | -2.12% (inactive)
CC(C)(C)C(=O)CN1C2=NCCN2c2ccccc21 | 0.42% (inactive)
C=CCN(C)CC#Cc1ccccc1 | 1.63% (inactive)
Cc1ccc(C(=O)C2CCN(CC(=O)NCCC(C)C)CC2)cc1 | 9.98% (inactive)
O=C(CSc1nc2ccccc2nc1N1CCCCC1)N1CCN(S(=O)(=O)c2cccc([N+](=O)[O-])c2)CC1 | -2.11% (inactive)
Cc1ccc(-c2nn(-c3ccc(F)cc3)cc2C(=O)NCC(c2cccs2)N2CCOCC2)cc1 (stereo not given) | -1.94% (inactive)
Cc1cccc(NC(=O)C2CCCN(C(=O)Nc3ccc(F)cc3)C2)c1C (stereo not given) | 10.2% (inactive)
CC(C)(C)c1ccc(CSc2nnc(-c3cccs3)o2)cc1 | -2.34% (inactive)
CCOC(=O)c1ccn(-c2nc(-c3ccco3)cc(C(F)(F)F)n2)n1 | 1.45% (inactive)
CCOCCOC(=O)C1=C(C)NC(=O)NC1c1ccc2c(c1)OCO2 (stereo not given) | 31.3% (active)
COc1ccc(CSc2nnc(-c3cccc(C)c3)n2C)cc1 | 0.25% (inactive)
Cc1ccc(-c2nnc(SCC(=O)Nc3ccc(Oc4ccccc4)cc3)n2Cc2ccco2)cc1 | -0.31% (inactive)
CC(=O)C1=C(C)NC(=O)NC1c1ccc2c(c1)OCO2 (stereo not given) | 0.08% (inactive)
COC(=O)Cc1ccc(OCC(=O)NC2CCCC2)cc1 | 0.36% (inactive)
Nc1ncnc2c1ncn2[C@@H]1O[C@H](C(=O)N2CCSC2)[C@@H](O)[C@H]1O | 2.48% (inactive)
Cc1cc2c(c(=O)n1Cc1ccco1)C(c1ccccc1)C(C#N)=C(N)O2 (stereo not given) | 32.8% (active)

SMILES | inhibition
O=C(CN1CCCCCC1)Nc1ccc(S(=O)(=O)N2CCCCC2)cc1 | 62.1% (active)
CCOC(=O)C1=C(C)NC2=C(C(=O)CC(C)(C)C2)C1c1ccc2c(c1)OCO2 (stereo not given) | 3.68% (inactive)
CSc1nccc(NC(=O)c2ccc(C(C)(C)C)cc2)n1 | 5.85% (inactive)
CCOC(=O)[C@]12CCCC=C1N(Cc1ccc(OC)cc1)C(=O)[C@@H]2CC(=O)NCc1cccs1 | 0.05% (inactive)
CN(C)CCNC(=O)Cc1ccc([N+](=O)[O-])cc1 | -0.93% (inactive)
O=S1(=O)c2c(NCc3ccco3)cccc2Oc2ccccc2CN1Cc1cn(Cc2cccc(C(F)(F)F)c2)nn1 | 3.97% (inactive)
C=C(C)C#CC(Cc1ccccc1)NCC1CC1 (stereo not given) | -0.06% (inactive)
COc1cccc2c1C(=O)c1c(O)c3c(c(O)c1C2=O)CC(O)(C(C)=NNC(=O)c1ccc(Cl)c(Cl)c1)CC3OC1CC(N)C(O)C(C)O1 (stereo not given) | 96% (active)
C[C@@H]1CN([C@H](C)CO)S(=O)(=O)c2ccc(C#C[C@@H](C)O)cc2O[C@@H]1CN(C)Cc1ccc(-c2ccccc2)cc1 | 0.52% (inactive)
COc1ccccc1C1=CC(=O)C[C@H](c2ccc(F)cc2)C1 | 1.8% (inactive)
CC[C@@H](CCC(=O)N(c1ccccc1)c1ccccc1)C1CC1 | 1.36% (inactive)
O=C(CCCCCN1C(=O)C2C3C=CC(C3)C2C1=O)Nc1ccccc1 (stereo not given) | -1.94% (inactive)
CC(C)(C)c1cc(=O)n2c(nc3ccccc32)[nH]1 | 0.39% (inactive)
CCc1ccccc1NC(=O)CSc1nnc(-c2cccs2)o1 | 1.37% (inactive)
CCCNC(=O)Nc1ccc2c(c1)C(=O)N(C)[C@H]1CC[C@H](CC(=O)NCC3CCCCC3)O[C@@H]1CO2 | 10.6% (inactive)
O=C(Nc1nc(-c2ccco2)c(-c2ccco2)s1)c1ccco1 | 51.4% (active)
COC(=O)[C@]12C[C@H](CC(=O)NCc3ccccc3)C(=O)N(CCc3ccc(OC)c(OC)c3)C1=C[C@H](C(C)(C)C)O[C@@H]2C | -1.24% (inactive)
O=C(COC(=O)c1cc([N+](=O)[O-])ccc1NCc1ccccc1)NC1CCCCC1 | -2.56% (inactive)
O=C(Nc1ccccc1)C1CCN(C(=O)c2ccc(Br)cc2)CC1 | -0.01% (inactive)
Cc1ccc(NC(=S)NNC(=O)CSc2nnc(SCc3ccccc3Cl)s2)cc1 | -10.8% (inactive)
COc1ccc(CN2C/C(=C/c3ccccc3)N3C(=O)C[C@@H](c4ccccc4)N=C23)c(OC)c1 | -0.02% (inactive)
CS(=O)(=O)c1cccc(-c2ccc3nncn3c2)c1 | 4.75% (inactive)

SMILES | inhibition
COc1ccc(C(=O)N2CCC(C(=O)Nc3ccc(C)cc3)CC2)cc1 | 98.2% (active)
CC(C)N1CCCCC(NC(=O)C(C)(C)C)C1=O (stereo not given) | -1.29% (inactive)
CC(CCN1CCC(C(O)(c2ccccc2)c2ccccc2)CC1)Oc1ccc(C(F)(F)F)cc1 (stereo not given) | 1.26% (inactive)
Cc1ccc(S(=O)(=O)NCCSC(C)(C)C)cc1 | -0.21% (inactive)
Fc1cccc(Cc2c(-c3ccc(Cl)cc3)nc3ccc(Cl)cn23)c1 | 26.5% (active)
O=C(CN1CCCCC1)Nc1ccccc1C(=O)NC1CC1 | 3.15% (inactive)
COc1ccc(S[C@]2(C(=O)N(C)C)CC(=O)N(c3ccc(OC)cc3)[C@@H]2c2ccc(OC)cc2)cc1 | 2.01% (inactive)
Cc1ccccc1CSc1nnc(CCCCCNC(=O)OC(C)(C)C)o1 | 0.59% (inactive)
CCOC(=O)[C@]12CCCC3=C1N(CCC3)C(=O)[C@@H](CC(=O)NCc1cccs1)C2 | -1.06% (inactive)
O=C(CC(n1cncn1)C(Cl)(Cl)Cl)c1ccc([N+](=O)[O-])cc1 (stereo not given) | 0.74% (inactive)
Cc1cc(C)c2nc3nc(C)cc(C)c3c(N)c2c1 | 26.9% (active)
CC(C)(C)N(CC#CCC(O)(c1ccccc1)C1CCCC1)CCO (stereo not given) | 24.7% (active)
CCCCCN1CCCCC(NC(=O)C(C)CCC)C1=O (stereo not given) | -0.32% (inactive)
COc1ccc(N2CCN(C(=O)CNC(=O)c3ccc(C(C)(C)C)cc3)CC2)cc1 | -2.46% (inactive)
COc1ccc([C@H]2OC(=O)C[C@H]2C(=O)N2CCN(c3ccccc3F)CC2)cc1OC | -2.23% (inactive)
Nc1[nH]c(/C=C2/CCCCC2n2[nH]c(=O)n(-c3ccccc3)c2=O)c(Cc2ccccc2)[n+]1Cc1ccccc1 (stereo not given) | 15.8% (inactive)
Cc1cc(=O)[nH]c(SCC(=O)Nc2ccc(Cl)cc2C)n1 | -2.56% (inactive)
CCOC(=O)[C@]12CCCCC/C=C\1N(Cc1ccc(OC)cc1)C(=O)[C@H]2CC(=O)NCc1ccc(C)o1 | -2.03% (inactive)
COc1ccc(N2C(=O)C(CC(=O)Nc3ccccc3)N(Cc3ccc(OC)c(OC)c3)C2=O)cc1 (stereo not given) | 1.08% (inactive)
CCCCNC(=O)C[C@H]1C(=O)N(Cc2ccc(OC)cc2)C2=CCCC[C@@]21C(=O)OCC | 5.53% (inactive)
COC(=O)[C@H](C(C)C)N(CCc1cn(Cc2ccccc2)nn1)S(=O)(=O)c1ccc(F)cc1Br | -0.16% (inactive)
O=C1NC(=O)C(c2ccc(Cl)cc2)N1 (stereo not given) | 2.25% (inactive)

SMILES | inhibition
O=C(Cn1ncc2c3ccccc3n(Cc3ccccc3)c2c1=O)NCCCN1CCOCC1 | 0.46% (inactive)
O=C(Cn1cnc2c(nnn2Cc2ccc(F)cc2)c1=O)NCc1ccc2c(c1)OCO2 | 21.8% (active)
O=S(=O)(Cc1ccccc1)c1nc2ccccc2n1Cc1ccccn1 | 0.93% (inactive)
CCOc1ccc(NC(=O)c2ccc(NC(=O)CN3C(=O)C(=O)N(CC(C)C)C3=O)cc2)cc1 | 3.55% (inactive)
Cc1cc(NS(=O)(=O)c2ccc(NC(=O)CSc3nnc(-c4ccc(C(C)(C)C)cc4)n3Cc3ccco3)cc2)nc(C)n1 | -1.86% (inactive)
O=C(NC1CCC1)c1ccc(C#CC2CC2)cn1 | 1.8% (inactive)
COC(=O)c1ccc2nc(-c3cccc(Br)c3)c(Cc3ccccc3C(F)(F)F)n2c1 | 3.57% (inactive)
CCCC1(C(=O)OC)NC(c2ccco2)C2C(=O)N(C)C(=O)C21 (stereo not given) | 26.9% (active)
C[C@@H]1ON(C)[C@H]2C[C@H]3c4[nH]c5cccc(-c6ccc7c(c6)OCO7)c5c4CCN3C[C@@H]12 | 4.06% (inactive)
O=C(CSc1nc2c(c(=O)[nH]1)CCCC2)N1CCCCC1 | 4.3% (inactive)
O=C(Cn1ncc2c3ccccc3n(Cc3ccccc3)c2c1=O)NCc1ccccn1 | 0.71% (inactive)
COC(=O)c1cc(S(=O)(=O)N2CCN(C(=O)C3CCCO3)CC2)cn1C (stereo not given) | -1.8% (inactive)
CC(=O)O[C@@]1(C(C)=O)CCC2[C@H]3C=C(C)C4=CC(=O)CC[C@@]4(C)C3CC[C@]21C (stereo not given in full) | 2.53% (inactive)
Cc1ccc(C(=O)COC(=O)CCCC(=O)NC2CCCCC2)cc1[N+](=O)[O-] | 48.1% (active)
Cc1cccc(C(=O)N2CCCC(Nc3ccc(C(C)C)cc3)C2)n1 (stereo not given) | 22.3% (active)
C=CCN1C(C(=O)OC)CN(Cc2cn(Cc3ccccc3)nn2)CCS1(=O)=O (stereo not given) | 15.8% (inactive)
Cc1cccc(NC(=O)CSc2nnc(CCNC(=O)OC(C)(C)C)o2)c1C | 2.63% (inactive)
CCOc1ccccc1NC(=O)C12CC3CC(C1)CC(c1ccc(C)cc1)(C3)C2 | 2.15% (inactive)
CN(C)[C@H]1CCN(c2cccc3c2S(=O)(=O)N2CC[C@H](C2)O3)C1 | -0.6% (inactive)
